Experiment [1] in a line: qHTS assay to identify small molecule antagonists of the retinoid acid receptor (RAR) signaling pathway - cell viability counter screen (AID 1159551). Further: nearly all actives have a fitted effect of over 35% in size. In a few lines: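 ATP-based viability, C3RL4 cells, 6 h at 37 C with 1 uM final retinol co-added after compound; luminescence read 30 min post CellTiter-Glo, RT.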
Experiment [2] in a line: qHTS assay to identify small molecule agonists of the retinoic acid receptor (RAR) signaling pathway (AID 1159553). In a few lines: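 Quantitative high-throughput format: the Tox21 10K library was tested on C3RL4 RARE-luciferase cells for 6 hr at 37 C and 5% CO2, with luminescence measured after a 30 min room-temperature reagent step.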
For orientation: Quantitative high-throughput screening tests each substance at several concentrations.

Experiment [3] is described as follows: qHTS assay to identify small molecule antagonists of the estrogen related receptor (ERR) signaling pathway from Tox21 library - cell viability counter screen (AID 1224834). Further: nearly all actives have a fitted effect of over 30% in size. The method, boiled down: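 Compounds in DMSO were pinned onto ERR cells that had been incubated for 6 h, and the plates were held at 37 C for 17.5 h. CellTiter-Fluor reagent was then added and fluorescence was measured after 30 min.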

The target of experiment [4] is Luciferin 4-monooxygenase (Photinus pyralis) (UniProt P08659). As to the kind of experiment: qHTS assay to identify small molecule inhibitors of firefly luciferase (AID 1224835). Further: nearly all actives have a fitted effect of over 25% in size. In a few lines: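 Inhibition of purified Photinus luciferase is measured by luminescence. Substrate levels (D-luciferin, ATP) sit at their KM values. Each compound is tested in a concentration series.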

Experiment [5] in a line: qHTS assay to identify small molecule agonists of the constitutive androstane receptor (CAR) signaling pathway - cell viability counter screen (AID 1224836). Further: nearly all actives have a fitted effect of over 45% in size. The method, boiled down:
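HepG2-CYP2B6-hCAR, 2500 cells/well, 4 h pre-incubation; cpd 15 conc + PK11195 0.75 uM final; 23 h, 37 C/5% CO2; CellTiter-Fluor, fluorescence.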

A short description of experiment [6]: qHTS assay to identify small molecule antagonists of the constitutive androstane receptor (CAR) signaling pathway - cell viability counter screen (AID 1224837). Further: nearly all actives have a fitted effect of over 45% in size. The method, boiled down: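 Cells are seeded, rested 4 hr at 37 C/5% CO2, dosed with compound (15-point series) and 50 nM CITCO, incubated a further 23 hr, and then CellTiter-Fluor reagent is added before fluorescence is read. The line is HepG2 with stable hCAR and CYP2B6-2.2kb.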

The target in experiment [7] is Nuclear receptor subfamily 1 group I member 3 (Homo sapiens) (UniProt Q14994). As to the kind of experiment: qHTS assay to identify small molecule antagonists of the constitutive androstane receptor (CAR) signaling pathway (AID 1224838).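 Further: HepG2 cells stably expressing hCAR with CYP2B6 luciferase reporter stimulated by CITCO; nearly all actives have a fitted effect of over 40% in size.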 The method, boiled down:
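Luminescence from a CYP2B6-2.2kb promoter reporter in hCAR-expressing HepG2 cells reflects CAR signaling. Cells received compounds at 15 concentrations and 50 nM CITCO (final), then incubated 24 h at 37 C/5% CO2.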

Experiment [8] has the same target. The experiment is described as follows: qHTS assay to identify small molecule agonists of the constitutive androstane receptor (CAR) signaling pathway (AID 1224839). Further: nearly all actives have a fitted effect of over 15% in size. Further: potency means the concentration at half of the fitted maximal effect.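 On activation: HepG2 cells stably carrying human CAR and a CYP2B6 luciferase reporter.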 The method, boiled down: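 HepG2-CYP2B6-hCAR cells, 2500/well, 4 h pre-incubation; compounds 15 conc.; PK11195 0.75 uM final; 24 h, 37 C/5% CO2; ONE-Glo luciferase read.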
Experiment [9] is described as follows: qHTS assay to identify small molecule antagonists of the estrogen related receptor signaling pathway with the pleiotropic PPARgamma coactivator (PGC) from Tox21 10K library - cell viability counter screen (AID 1224840; active means well fitted cell-killing curve with a large enough effect in the repeat runs, not every such curve was filed as active; further: nearly all actives have a fitted effect of over 40% in size). The method, boiled down: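 Cell viability is measured by CellTiter-Fluor fluorescence in PGC/ERR cells that receive compounds after a 6-hour attachment period and are then incubated 17.5 hours at 37 C.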

For experiment [10], the target named is Thyrotropin receptor (Homo sapiens) (UniProt P16473). The experiment is described as follows: qHTS assay to identify small molecule agonists of the thyroid stimulating hormone receptor (TSHR) signaling pathway (AID 1224843; calls by dose curve; further: nearly all actives have a fitted effect of over 45% in size). The method, boiled down:
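A cell-based cAMP HTRF format was run in TSHR-transfected HEK293 cells, 800 per well. Treatment: 30 min, room temperature. Detection: 1 h with labelled cAMP and anti-cAMP cryptate. Concentration-response over 15 points, three replicates.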

Experiment [11] can be described thus: qHTS assay to identify small molecule agonists of the hypoxia (HIF-1) signaling pathway - cell viability counter screen (AID 1224844; calls by dose curve; further: nearly all actives have a fitted effect of over 50% in size). The method, boiled down:
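Viability counter screen: HRE-bla ME-180 cells plated 5 hrs before compound addition, treated 17 hrs at 37C and 5% CO2, then CellTiter-Glo added after the FRET reporter read; luminescence after 30 min.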

Experiment [12] is described as follows: qHTS assay to identify small molecule agonists of H2AX (AID 1224845; active means well fitted activation curve with a large enough effect in the signal ratio in the repeat runs, not every such curve was filed as active; the % refers to the signal ratio). In a few lines: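 Phospho-H2AX Ser139 measured by HTRF (ex 320 nm; em 665 and 620 nm) after 24 hr antibody incubation. Compounds, 15 concentrations, 0.76% DMSO, were applied to CHO-K1 cells for 3hr at 37C before lysis.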
Experiment [13] is described as follows: qHTS assay to identify small molecule agonists of the hypoxia (HIF-1) signaling pathway (AID 1224846; active means well fitted activation curve with a large enough effect in the signal ratio in the repeat runs, not every such curve was filed as active; the % refers to the signal ratio). The method, boiled down:
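Agonist mode reporter screen. ME-180 cells stably expressing bla under HRE control received test compounds in DMSO for 17 hrs (37C, 5% CO2), and beta-lactamase activity was then detected with the CCF4-AM FRET substrate.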

The nature of experiment [14]: qHTS RealTime-Glo MT Cell Viability Assay in HepG2 cells - 24 hour (AID 1224867). Further: nearly all actives have a fitted effect of over 50% in size. The method, boiled down: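 qHTS, HepG2, 600 cells/well, RealTime-Glo (NanoLuc + prosubstrate) added with cells; 5 h preincubation; DMSO compound addition; 37 C; luminescence at 0/8/16/24/32/40 h.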
Experiment [15] in a line: qHTS assay to identify small molecule agonists of H2AX - cell viability counter screen (AID 1224847; calls by dose curve;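 further: wild-type CHO-K1 cells; top concentration of the series differs between compounds; nearly all actives have a fitted effect of over 30% in size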). The method, boiled down: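 Cells plated first: CHO-K1, 1000 per well in 10% FBS medium, incubated overnight at 37C. Then 15-point compound titration added (final DMSO 0.76%) for 3 hr. Finally CellTiter-Glo added and luminescence read.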
Experiment [16] is described as follows: qHTS assay to identify small molecule antagonists of the retinoic acid receptor (RAR) signaling pathway (AID 1159552; further: nearly all actives have a fitted effect of over 50% in size). The method, boiled down: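 Cells of the C3RL4 line were seeded, incubated overnight, then dosed with compounds in DMSO followed immediately by retinol (1 uM final). Six hours later luciferase detection reagent went in; signal was measured after 30 min at RT.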

Experiment [17] can be described thus: qHTS assay to identify small molecule antagonists of the estrogen related receptor signaling pathway with the pleiotropic PPARgamma coactivator (PGC) from Tox21 10K library (AID 1224841; call rule not given here; further: actives are mostly falling curves and most rising ones were filed inactive; nearly all actives have a fitted effect of over 50% in size). The method, boiled down:
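Cells stably carrying the PGC/ERR reporter, seeded at 2,000 per well, received pin-transferred compounds 6 h post-plating. Exposure lasted 18 h at 37 C. Signal: One-Glo luminescence.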

Experiment [18] in a line: qHTS assay to identify small molecule agonists of the estrogen related receptor signaling pathway with the pleiotropic PPARgamma coactivator (PGC) from Tox21 10K library (AID 1224842). Further: nearly all actives have a fitted effect of over 15% in size. The method, boiled down: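 Luminescence from One-Glo (30 min, room temperature) measured after PGC/ERR cells had 18 h at 37 C with pinned compound (23 nL in DMSO). Cells had been seeded at 2,000 per well and pre-incubated 6 h.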

Experiment [19] can be described thus: qHTS assay to identify small molecule agonists of the estrogen related receptor (ERR) signaling pathway from Tox21 library (AID 1224849; calls by dose curve; further: nearly all actives have a fitted effect of over 15% in size). The note with it: ERR reporter cell line, ONE-Glo luciferase, 18 h; at 92.4 µM (top of the series) unless noted. In a few lines:
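Quantitative HTS in agonist format: NTP ERR cell line, compounds transferred in DMSO after 6 h plating, 18 h incubation at 37 C, ONE-Glo luminescence endpoint.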

Experiment [20] can be described thus: qHTS assay to identify small molecule antagonists of the estrogen related receptor (ERR) signaling pathway from Tox21 library (AID 1224848). Further: nearly all actives have a fitted effect of over 50% in size. The method, boiled down: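 ERR cell line, 2,000 cells/well. 6 h settle, then compound (DMSO) added; 18 h at 37 C; ONE-Glo luminescence after 30 min RT.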

In PubChem BioAssay (Tox21) one finds outcome, Potency and activity change, positive = activation data, which are given here for eight compounds.

A number with no mark means an inactive call. Results filed as inconclusive are left out. Activity calls are given as the source filed them. Unless noted, the call rests on the fitted dose curve; in most records, active means well fitted curve in the direction sought with a large enough effect in the repeat runs; inconclusive means weak or mixed curves; inactive means no such curve, though single readings can be large; an effect the other way counts as inactive or inconclusive.
On the % scale 0 is the no-effect control and ±100 the full control effect.

Luciferin 4-monooxygenase (Photinus pyralis), sequence (P08659 whole entry, looked up): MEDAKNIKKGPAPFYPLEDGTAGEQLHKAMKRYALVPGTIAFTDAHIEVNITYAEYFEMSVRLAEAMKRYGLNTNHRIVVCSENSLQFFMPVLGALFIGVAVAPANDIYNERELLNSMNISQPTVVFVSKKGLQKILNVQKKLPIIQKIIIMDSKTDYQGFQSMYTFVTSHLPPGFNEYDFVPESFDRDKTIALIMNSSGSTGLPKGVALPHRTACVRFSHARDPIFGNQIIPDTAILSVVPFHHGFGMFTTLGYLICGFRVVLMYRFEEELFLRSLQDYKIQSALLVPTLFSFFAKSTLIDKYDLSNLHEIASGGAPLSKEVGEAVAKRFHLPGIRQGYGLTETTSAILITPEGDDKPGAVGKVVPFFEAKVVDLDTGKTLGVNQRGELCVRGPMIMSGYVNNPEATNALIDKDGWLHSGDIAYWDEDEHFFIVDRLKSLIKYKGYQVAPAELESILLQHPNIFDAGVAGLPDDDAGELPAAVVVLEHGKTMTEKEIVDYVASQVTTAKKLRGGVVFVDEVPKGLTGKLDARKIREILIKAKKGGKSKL
Nuclear receptor subfamily 1 group I member 3 (Homo sapiens), sequence (Q14994 whole entry, looked up): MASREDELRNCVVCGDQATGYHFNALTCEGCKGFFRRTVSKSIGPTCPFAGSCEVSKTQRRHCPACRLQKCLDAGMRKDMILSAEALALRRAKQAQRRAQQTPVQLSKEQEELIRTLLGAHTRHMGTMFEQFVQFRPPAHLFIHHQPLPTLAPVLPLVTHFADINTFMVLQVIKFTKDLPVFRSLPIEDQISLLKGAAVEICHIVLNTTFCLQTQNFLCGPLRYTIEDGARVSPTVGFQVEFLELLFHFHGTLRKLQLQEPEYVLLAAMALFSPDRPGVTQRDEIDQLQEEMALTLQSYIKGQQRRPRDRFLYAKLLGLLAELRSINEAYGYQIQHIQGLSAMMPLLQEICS
Thyrotropin receptor (Homo sapiens), sequence (P16473 whole entry, looked up): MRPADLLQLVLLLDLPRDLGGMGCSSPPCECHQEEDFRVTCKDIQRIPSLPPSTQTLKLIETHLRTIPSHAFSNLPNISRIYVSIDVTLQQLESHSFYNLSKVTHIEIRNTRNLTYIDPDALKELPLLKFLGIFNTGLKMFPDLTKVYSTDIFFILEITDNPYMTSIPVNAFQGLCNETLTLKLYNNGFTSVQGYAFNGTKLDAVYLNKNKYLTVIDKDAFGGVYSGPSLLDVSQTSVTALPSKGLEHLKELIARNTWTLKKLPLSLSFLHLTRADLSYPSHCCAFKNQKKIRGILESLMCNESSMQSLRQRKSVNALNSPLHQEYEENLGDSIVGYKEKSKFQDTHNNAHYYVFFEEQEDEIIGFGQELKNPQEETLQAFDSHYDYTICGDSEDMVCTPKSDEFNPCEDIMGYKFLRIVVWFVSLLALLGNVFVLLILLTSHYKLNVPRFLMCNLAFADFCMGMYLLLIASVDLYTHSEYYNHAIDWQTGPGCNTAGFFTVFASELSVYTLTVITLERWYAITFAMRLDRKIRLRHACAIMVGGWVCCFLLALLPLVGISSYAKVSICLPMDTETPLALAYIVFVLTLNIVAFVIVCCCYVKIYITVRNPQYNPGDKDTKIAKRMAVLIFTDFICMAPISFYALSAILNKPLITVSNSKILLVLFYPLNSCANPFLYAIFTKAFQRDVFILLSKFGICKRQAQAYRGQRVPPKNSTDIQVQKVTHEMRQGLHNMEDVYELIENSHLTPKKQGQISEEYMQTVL

On to `O=C1c2ccccc2C(=O)N1CO`, for which the compound was classed as inactive in [1], in [3], in experiment [5], in [6], in experiment [7] and in experiment [9]. The compound was called inactive in [11], in [12], in [13] and in experiment [14]. Further, the Potency result in experiment [2], in experiment [4], in [8] and in experiment [10] was “inactive” each time.

With `Cc1nc2ccc(Cl)cc2[nH]1`, the compound was called inactive in [1], in experiment [3], in experiment [5], in experiment [6], in experiment [7] and in experiment [9]. Moreover, the compound was called inactive in experiment [12], in [15] and in experiment [14]. For the same compound, the Potency entry in experiment [2], in [4] and in experiment [10] was “inactive” throughout.

As to `CCCCCCCOC(C)=O`, the call in experiment [1], in experiment [3], in [5], in experiment [6], in experiment [9] and in experiment [11] was inactive. The outcome in experiment [12], in experiment [13], in experiment [15] and in experiment [14] was inactive. The Potency entry in experiment [2], in [4] and in [10] was “inactive” each time.

Take `CC(C)OC(=O)C(C(=O)OC(C)C)=C1SC=CS1`: the compound was called inactive in experiment [16], in [3], in experiment [5], in experiment [6], in experiment [7] and in experiment [9]. Besides, the compound was called inactive in experiment [11], in experiment [12], in [13] and in [14]. Besides, the Potency entry in experiment [2], in experiment [4], in experiment [17], in experiment [18] and in experiment [10] was “inactive” each time. The Potency in experiment [8] was 13.3 µM (active). The activity change, positive = activation in [19] is -19.5% [at 42.5 µM].

Turning to `CCNC(=O)C(C)OC(=O)Nc1ccccc1` (stereo not given), the call in experiment [1], in experiment [3], in [5], in experiment [6], in experiment [7] and in experiment [9] was inactive. The result in [11], in experiment [12], in experiment [13], in [15] and in experiment [14] was inactive. Moreover, the Potency result in experiment [2], in experiment [4], in [8] and in experiment [10] was “inactive” in each case.

With `CC(=O)Oc1ccc(C(C)=O)cc1`, the outcome in experiment [1], in experiment [3], in experiment [5], in experiment [6], in experiment [7] and in [9] was inactive. Further, the compound was classed as inactive in [11], in [12], in [13], in experiment [15] and in experiment [14]. Moreover, the Potency result in experiment [2], in experiment [4], in experiment [8] and in experiment [10] was “inactive” throughout.

Regarding `Clc1cc(Cl)c(Cl)c(Cl)c1Cl`, the call in experiment [1], in experiment [3], in experiment [5], in experiment [6], in [7] and in experiment [9] was inactive. For the same compound, the call in experiment [11], in experiment [12], in [13] and in experiment [14] was inactive. Also, the Potency result in experiment [2], in experiment [4], in experiment [8] and in [10] was “inactive” in each case.

For the compound `C/C=C(\C)C(=O)OC/C=C(\C)CCC=C(C)C`, the outcome in [1], in experiment [3], in experiment [5], in experiment [6], in experiment [9] and in experiment [11] was inactive. The outcome in [12], in experiment [13], in experiment [20] and in experiment [14] was inactive. Further, the Potency entry in [2], in experiment [4], in [17] and in [18] was “inactive” in each case. In experiment [19], the activity change, positive = activation is 10.5%.
